This is a sample that favours compounds with a hit; in the whole collection about 3.6% have one here.
Pf apPOL inh = Pf-apPOL DNA polymerase inhibition; Recombinant Pf-apPOL, molecular beacon fluorescence, 1.5 h; inhibition, % at 10 µM; AID 1794808; hit rate 0.25% among 210,000
mHTT-CaM PPI inh = mHTT-calmodulin interaction abrogation; AlphaScreen His-mHTT/GST-CaM binding, luminescence; hit rate 3.6% among 190,000; inhibition, % at 15 µM;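 further: 0% = both proteins with DMSO and 100% = one protein alone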
* hit, by the source's call; . = not tested or not shown. No stated cut-off is given here; in the data, active means inhibition above about 50%; inactive means the rest.

SMILES	Pf apPOL inh	mHTT-CaM PPI inh
Nc1sc(SCC(=O)NCc2ccc(F)cc2)nc1-c1ccccc1	-3	91*
CCSc1nnc2c(n1)OC(c1ccccn1)Nc1ccccc1-2 (stereo not drawn)	93*	3
CCCCOc1ccc(-c2nc(C=Nc3cccc([N+](=O)[O-])c3)c(O)o2)cc1	-8	14
CC1Oc2ccccc2C=C1C=CC(=O)O (stereo not drawn)	-9	-2
Cc1cc(C)cc(C(=O)Nc2ccc3c(c2)Sc2ncccc2C(=O)N3C)c1	1	73*
Cc1ccc(C)c(N=Cc2cccc([N+](=O)[O-])c2)c1	6	1
CCOC(=O)C1CCCCN1S(=O)(=O)c1ccc2[nH]c3c(c2c1)CCCC3 (stereo not drawn)	4	62*
COc1cc(/C=C2\Sc3ccccc3C2=O)cc(I)c1O	-3	74*
Oc1ccc(F)cc1C1=NNC(c2ccc3c(c2)OCCO3)C1 (stereo not drawn)	1	39
COc1ccc(C2CC(=O)Oc3c(C(CCN4CCCC(C)C4)c4cc(OC)c(OC)c(OC)c4)c(OC)cc(OC)c32)cc1 (stereo not drawn)	-6	61*
CSc1ccc(C2Nc3ccccc3NC3=C2C(=O)CC(c2ccccc2)C3)cc1 (stereo not drawn)	-10	49
Cn1ncc(N2CCC(C(=O)N3CCOCC3)CC2)cc1=O	-2	-5
COc1ccc(C=C2Oc3c(ccc4c3CN(Cc3ccncc3)CO4)C2=O)c(OC)c1	-26	49
COc1cccc(C2=NC(C)(C)NC(c3ccccc3O)C2)c1 (stereo not drawn)	-3	65*
Cc1csc(=NC(=O)c2ccccc2)n1Cc1ccco1	0	6
CCN1CCN(C(=O)Cn2cc(C)sc2=NC(=O)c2cccc(Cl)c2)CC1	0	13
Cc1ccccc1N1CCN(C(=O)c2sc(Nc3ccc(F)cn3)nc2C)CC1	-4	100*
Cc1ccc(CNC(=O)c2c(C)sc3c(=O)n(C(C)C)cnc23)cc1	2	2
Cc1ccc(-c2cn(CC(=O)NC(C)C)c(=O)o2)cc1	-2	-5
Cc1ccccc1N1CCN(C(=O)c2cn3c(n2)CCCC3)CC1	-3	30
COc1ccc(-c2c(C)oc3cc(OC(=O)C(C)C)ccc3c2=O)cc1OC	-7	84*
O=C1CN(S(=O)(=O)c2ccc3[nH]c4c(c3c2)CCCC4)c2ccccc2N1	5	74*
Cc1c(N=Cc2ccc(N3CCOCC3)cc2)c(=O)n(-c2ccccc2)n1C	1	-4
O=c1c(S(=O)(=O)N2CCCC2)cccn1Cc1cccc(F)c1	-5	-3
Cc1cc(C)n(CC(=O)N2CCN(c3ncccn3)CC2)n1	-1	-6
SMILES	Pf apPOL inh	mHTT-CaM PPI inh
O=C1c2ccccc2NC(c2ccc(Cl)cc2)N1c1ccc(F)cc1 (stereo not drawn)	-1	2
COc1ccccc1C1CC(c2ccccc2)Nc2nc(N)nn21 (stereo not drawn)	-1	-8
Cc1cccc(C(=O)N2CCN(C(=O)c3cccc(C)c3)CC2)c1	0	-11
COc1ccccc1-c1cnn2c(C)cc(C)nc12	-2	-15
Cc1ccc(NC(=O)Cn2ccc3c(=O)[nH]ccc32)cc1	43	32
O=[N+]([O-])c1ccc2nc(Nc3ccc(Cl)c(Cl)c3)c(Nc3ccc(Cl)c(Cl)c3)nc2c1	.	-3
CCN1C(=O)/C(=C\c2nc3ccccc3c(=O)n2-c2ccccc2[N+](=O)[O-])c2ccccc21	-2	56*
CN(C)c1cc(OC2CCN(C(=O)c3cnn4cccnc34)C2)ncn1 (stereo not drawn)	0	2
COc1ccccc1N=c1sc(C2=c3ccccc3=NC2=O)c(O)n1-c1ccccc1OC	-6	39
CCCN1CCN(c2ncc3c(n2)CCN(Cc2ccc(Br)cc2)C3)CC1	-4	32
CCN(Cc1ccccc1)S(=O)(=O)c1cc(C(=O)Nc2ccc(F)c(F)c2)ccc1F	53*	-26
Cc1nc(NCCNC(=O)Cc2noc3ccccc23)cc(-n2ccnc2C)n1	-2	-8
Cc1nc2nc(SCC(=O)N3CCC(C)CC3)nn2c(C)c1Cc1ccc(Cl)cc1	-4	52*
COc1ccc2c(c1)CN(c1ccc(C)cc1C)CO2	0	-9
Cc1nn(Cc2ccc(Cl)cc2)c(C)c1NC(=O)c1noc2c1CCCC2	-2	96*
O=C(NC1CCCc2ccccc21)c1ccc(-n2nc(N3CCCC3)ccc2=O)cc1 (stereo not drawn)	2	12
O=C(Cc1ccccc1)Nc1ncc(S(=O)(=O)c2ccc([N+](=O)[O-])cc2)s1	-4	1
COc1ccc(/C=C2\SC(=O)N(c3ccccc3OC)C2=O)cc1	-4	4
